# From publication PMC7862700, “An all-to-all approach to the identification of sequence-specific readers for epigenetic DNA modifications on cytosine”
# Assays:
# Assay in all cases: DAPPL (digital affinity profiling via proximity ligation, sequencing); 10 mM Tris-HCl pH 7.5, 50 mM NaCl, 1 mM DTT, 4% glycerol, room temperature, 30 min; GST-TFs on glutathione beads, 16-mer random dsDNA library, 0.1% formaldehyde crosslink after washing; high values mean tight binding
# FLI1 = target: T1, FLI1 (Homo sapiens, UniProt Q01543 1-452); conditions: protein: recombinant; tags: N-terminal GST; dsDNA, one strand shown
# T1 sequence: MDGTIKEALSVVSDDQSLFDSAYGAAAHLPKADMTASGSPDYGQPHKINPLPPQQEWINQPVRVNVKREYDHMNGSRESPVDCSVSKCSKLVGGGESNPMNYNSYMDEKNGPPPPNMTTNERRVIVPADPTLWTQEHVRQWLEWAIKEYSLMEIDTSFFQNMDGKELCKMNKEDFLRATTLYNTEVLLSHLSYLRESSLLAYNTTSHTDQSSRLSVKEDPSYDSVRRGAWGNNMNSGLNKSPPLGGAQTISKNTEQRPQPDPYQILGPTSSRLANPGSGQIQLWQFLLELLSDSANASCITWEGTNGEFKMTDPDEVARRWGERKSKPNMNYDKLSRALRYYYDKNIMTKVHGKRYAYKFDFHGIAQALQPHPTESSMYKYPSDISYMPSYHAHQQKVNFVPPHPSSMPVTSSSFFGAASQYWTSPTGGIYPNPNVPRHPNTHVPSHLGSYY
# Outline: (§1)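 A tag-only sample was pooled with DNA-barcoded human transcription factors that had been expressed in yeast as GST fusions and captured on glutathione beads. The pools were incubated for 30 min at room temperature with 200 nmole of a random double-stranded 16-mer DNA library in Tris/NaCl/DTT/glycerol buffer, then washed, crosslinked with 0.1% formaldehyde, proximity-ligated (BsaI/T4 ligase, 1 h, 37 °C), PCR-amplified and sequenced on an Illumina NextSeq500. Binding signal is each hexamer's read frequency for a factor divided by its frequency for the tag-only sample.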
# ELK1 = target: T2, ELK1 (Homo sapiens, UniProt P19419 1-428); conditions: protein: recombinant; tags: N-terminal GST; dsDNA, one strand shown
# T2 sequence: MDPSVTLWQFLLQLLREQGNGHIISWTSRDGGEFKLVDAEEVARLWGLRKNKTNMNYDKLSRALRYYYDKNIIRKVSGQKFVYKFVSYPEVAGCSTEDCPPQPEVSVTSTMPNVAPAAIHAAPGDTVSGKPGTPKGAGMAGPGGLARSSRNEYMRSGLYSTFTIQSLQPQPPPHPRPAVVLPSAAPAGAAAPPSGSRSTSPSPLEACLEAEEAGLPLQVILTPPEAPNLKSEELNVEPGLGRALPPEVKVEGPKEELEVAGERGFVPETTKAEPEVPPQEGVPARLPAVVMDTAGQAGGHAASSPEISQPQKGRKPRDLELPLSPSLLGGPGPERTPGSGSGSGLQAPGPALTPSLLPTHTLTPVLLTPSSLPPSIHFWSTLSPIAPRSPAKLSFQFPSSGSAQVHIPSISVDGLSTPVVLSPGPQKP
# Outline: as §1
# GABPA = target: T3, GABPA (Homo sapiens, UniProt Q06546 1-454); conditions: protein: recombinant; tags: N-terminal GST; dsDNA, one strand shown
# T3 sequence: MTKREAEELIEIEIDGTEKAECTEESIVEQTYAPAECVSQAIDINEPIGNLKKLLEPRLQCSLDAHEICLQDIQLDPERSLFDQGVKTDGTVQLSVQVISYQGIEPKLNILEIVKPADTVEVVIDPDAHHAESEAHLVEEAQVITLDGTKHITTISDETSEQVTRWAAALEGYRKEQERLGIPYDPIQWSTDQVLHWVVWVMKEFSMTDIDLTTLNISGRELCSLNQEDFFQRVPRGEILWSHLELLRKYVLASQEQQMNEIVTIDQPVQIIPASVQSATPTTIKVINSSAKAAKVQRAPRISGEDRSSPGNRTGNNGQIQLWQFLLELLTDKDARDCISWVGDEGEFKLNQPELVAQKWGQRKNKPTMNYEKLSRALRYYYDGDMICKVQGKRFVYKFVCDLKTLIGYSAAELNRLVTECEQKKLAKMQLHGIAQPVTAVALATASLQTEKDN
# Outline: as §1
# ERG = target: T4, ERG (Homo sapiens, UniProt P11308 1-479); conditions: protein: recombinant; tags: N-terminal GST; dsDNA, one strand shown
# T4 sequence: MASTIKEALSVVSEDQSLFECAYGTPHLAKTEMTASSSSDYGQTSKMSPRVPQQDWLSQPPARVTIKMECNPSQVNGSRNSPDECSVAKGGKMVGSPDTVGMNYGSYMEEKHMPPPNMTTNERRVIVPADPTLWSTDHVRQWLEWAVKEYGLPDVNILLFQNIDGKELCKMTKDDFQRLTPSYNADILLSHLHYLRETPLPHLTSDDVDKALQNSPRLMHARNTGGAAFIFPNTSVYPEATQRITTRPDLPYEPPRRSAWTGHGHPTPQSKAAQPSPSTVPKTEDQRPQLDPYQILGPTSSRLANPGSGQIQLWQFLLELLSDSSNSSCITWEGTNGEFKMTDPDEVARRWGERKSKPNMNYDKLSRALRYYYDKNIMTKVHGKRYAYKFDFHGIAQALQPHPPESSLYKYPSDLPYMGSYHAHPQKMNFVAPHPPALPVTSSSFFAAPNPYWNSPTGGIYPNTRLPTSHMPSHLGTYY
# Outline: as §1
# ELF1 = ELF1 (Homo sapiens, UniProt P32519 1-619); conditions: protein: recombinant; tags: N-terminal GST; dsDNA, one strand shown
# Chain of ELF1 (P32519 whole entry): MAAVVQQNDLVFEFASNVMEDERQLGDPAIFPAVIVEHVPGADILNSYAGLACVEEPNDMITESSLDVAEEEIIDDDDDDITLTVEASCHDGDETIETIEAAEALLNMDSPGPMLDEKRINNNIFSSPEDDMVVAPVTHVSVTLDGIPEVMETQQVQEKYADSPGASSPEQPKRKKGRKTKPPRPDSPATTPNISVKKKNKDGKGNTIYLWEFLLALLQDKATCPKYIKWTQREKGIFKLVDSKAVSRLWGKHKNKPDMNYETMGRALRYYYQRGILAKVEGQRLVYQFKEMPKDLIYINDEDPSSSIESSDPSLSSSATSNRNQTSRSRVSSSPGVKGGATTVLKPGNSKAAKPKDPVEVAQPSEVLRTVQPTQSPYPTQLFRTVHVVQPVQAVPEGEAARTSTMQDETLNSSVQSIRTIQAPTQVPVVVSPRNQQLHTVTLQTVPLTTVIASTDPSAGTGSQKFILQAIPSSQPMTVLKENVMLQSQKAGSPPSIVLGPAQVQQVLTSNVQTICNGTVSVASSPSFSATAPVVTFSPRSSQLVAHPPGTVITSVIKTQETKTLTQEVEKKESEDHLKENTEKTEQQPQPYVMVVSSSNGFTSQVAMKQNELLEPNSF
# Outline: as §1
# EHF = target: T5, EHF (Homo sapiens, UniProt Q9NZC4 1-300); conditions: protein: recombinant; tags: N-terminal GST; dsDNA, one strand shown
# T5 sequence: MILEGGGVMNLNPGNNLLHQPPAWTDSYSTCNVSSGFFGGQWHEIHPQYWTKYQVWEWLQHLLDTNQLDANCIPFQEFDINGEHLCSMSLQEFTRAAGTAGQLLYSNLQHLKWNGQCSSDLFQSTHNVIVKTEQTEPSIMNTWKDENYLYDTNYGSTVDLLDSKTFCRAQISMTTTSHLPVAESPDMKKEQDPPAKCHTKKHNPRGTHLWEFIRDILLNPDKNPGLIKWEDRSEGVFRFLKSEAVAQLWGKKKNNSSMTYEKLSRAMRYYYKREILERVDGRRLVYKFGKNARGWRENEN
# Outline: as §1
# SPI1 = SPI1 (Homo sapiens, UniProt P17947 1-270); conditions: protein: recombinant; tags: N-terminal GST; dsDNA, one strand shown
# Outline: as §1
# SPIB = SPIB (Homo sapiens, UniProt Q01892 1-262); conditions: protein: recombinant; tags: N-terminal GST; dsDNA, one strand shown
# Chain of SPIB (Q01892 whole entry): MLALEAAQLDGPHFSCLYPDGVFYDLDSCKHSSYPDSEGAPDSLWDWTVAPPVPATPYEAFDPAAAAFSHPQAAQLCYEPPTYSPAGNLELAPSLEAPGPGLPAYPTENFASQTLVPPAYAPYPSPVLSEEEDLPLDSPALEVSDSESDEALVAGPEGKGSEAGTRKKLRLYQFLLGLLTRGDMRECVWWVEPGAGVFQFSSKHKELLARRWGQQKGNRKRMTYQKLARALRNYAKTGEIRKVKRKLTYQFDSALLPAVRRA
# Outline: as §1
# ELK3 = target: T6, ELK3 (Homo sapiens, UniProt P41970 1-407); conditions: protein: recombinant; tags: N-terminal GST; dsDNA, one strand shown
# T6 sequence: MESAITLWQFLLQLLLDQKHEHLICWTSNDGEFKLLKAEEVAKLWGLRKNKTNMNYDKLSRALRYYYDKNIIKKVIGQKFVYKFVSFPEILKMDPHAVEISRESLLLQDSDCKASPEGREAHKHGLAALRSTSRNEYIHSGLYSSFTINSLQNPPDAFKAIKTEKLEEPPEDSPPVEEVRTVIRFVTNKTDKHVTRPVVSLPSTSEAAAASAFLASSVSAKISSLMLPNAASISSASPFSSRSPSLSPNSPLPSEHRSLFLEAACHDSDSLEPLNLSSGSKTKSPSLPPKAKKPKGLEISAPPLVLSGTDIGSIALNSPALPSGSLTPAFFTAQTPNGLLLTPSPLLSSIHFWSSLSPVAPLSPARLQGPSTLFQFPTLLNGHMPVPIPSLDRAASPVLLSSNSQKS
# Outline: as §1
# FEV = target: T7, FEV (Homo sapiens, UniProt Q99581 1-238); conditions: protein: recombinant; tags: N-terminal GST; dsDNA, one strand shown
# T7 sequence: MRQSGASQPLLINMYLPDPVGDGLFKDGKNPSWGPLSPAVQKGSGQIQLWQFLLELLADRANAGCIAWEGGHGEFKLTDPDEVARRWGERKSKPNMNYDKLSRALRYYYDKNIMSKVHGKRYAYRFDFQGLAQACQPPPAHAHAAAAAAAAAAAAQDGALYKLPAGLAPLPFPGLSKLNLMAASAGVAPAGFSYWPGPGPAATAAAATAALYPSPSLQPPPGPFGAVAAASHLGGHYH
# Outline: as §1
# ETV5 = ETV5 (Homo sapiens, UniProt P41161 1-510); conditions: protein: recombinant; tags: N-terminal GST; dsDNA, one strand shown
# Chain of ETV5 (P41161 whole entry): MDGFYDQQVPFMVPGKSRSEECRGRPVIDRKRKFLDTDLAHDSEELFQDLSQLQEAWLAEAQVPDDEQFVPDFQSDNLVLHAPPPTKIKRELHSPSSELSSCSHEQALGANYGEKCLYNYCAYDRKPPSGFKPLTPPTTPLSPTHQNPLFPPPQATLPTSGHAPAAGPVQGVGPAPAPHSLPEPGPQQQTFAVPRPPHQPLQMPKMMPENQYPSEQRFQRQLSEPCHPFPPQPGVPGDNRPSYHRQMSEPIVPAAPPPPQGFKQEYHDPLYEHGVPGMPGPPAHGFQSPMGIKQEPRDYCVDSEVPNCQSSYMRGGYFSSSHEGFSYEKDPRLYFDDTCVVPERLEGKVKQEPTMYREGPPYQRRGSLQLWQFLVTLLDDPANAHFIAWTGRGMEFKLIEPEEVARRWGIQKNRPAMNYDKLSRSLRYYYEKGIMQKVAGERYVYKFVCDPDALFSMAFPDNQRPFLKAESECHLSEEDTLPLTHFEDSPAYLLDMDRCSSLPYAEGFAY
# Outline: as §1
# HSF1 = HSF1 (Homo sapiens, UniProt Q00613 1-529); conditions: protein: recombinant; tags: N-terminal GST; chain copies: 3; dsDNA, one strand shown
# Chain of HSF1 (Q00613 whole entry): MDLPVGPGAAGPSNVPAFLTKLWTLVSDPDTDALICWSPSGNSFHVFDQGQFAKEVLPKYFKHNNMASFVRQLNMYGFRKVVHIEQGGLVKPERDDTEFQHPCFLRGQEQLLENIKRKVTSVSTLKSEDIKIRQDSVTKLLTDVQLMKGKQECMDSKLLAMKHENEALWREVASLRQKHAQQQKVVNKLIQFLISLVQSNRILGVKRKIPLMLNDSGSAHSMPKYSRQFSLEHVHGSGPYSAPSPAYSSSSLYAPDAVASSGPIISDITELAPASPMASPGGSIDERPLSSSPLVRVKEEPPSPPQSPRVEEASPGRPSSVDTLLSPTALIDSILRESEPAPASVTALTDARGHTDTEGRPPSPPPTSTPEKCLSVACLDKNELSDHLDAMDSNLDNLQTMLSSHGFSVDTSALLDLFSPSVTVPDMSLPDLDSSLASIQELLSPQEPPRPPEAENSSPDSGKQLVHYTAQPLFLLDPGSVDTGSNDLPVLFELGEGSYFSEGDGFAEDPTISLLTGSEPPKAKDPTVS
# Outline: as §1
# SPIC = target: T8, SPIC (Homo sapiens, UniProt Q8N5J4 1-248); conditions: protein: recombinant; tags: N-terminal GST; dsDNA, one strand shown
# T8 sequence: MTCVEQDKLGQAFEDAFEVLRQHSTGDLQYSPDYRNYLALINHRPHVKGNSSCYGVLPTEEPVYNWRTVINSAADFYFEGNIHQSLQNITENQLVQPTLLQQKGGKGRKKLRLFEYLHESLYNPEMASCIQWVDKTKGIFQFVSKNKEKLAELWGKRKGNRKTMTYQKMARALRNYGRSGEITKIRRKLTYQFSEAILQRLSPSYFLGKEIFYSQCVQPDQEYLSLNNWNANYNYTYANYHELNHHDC
# Outline: as §1
# ELF4 = ELF4 (Homo sapiens, UniProt Q99607 1-663); conditions: protein: recombinant; tags: N-terminal GST; dsDNA, one strand shown
# Chain of ELF4 (Q99607 whole entry): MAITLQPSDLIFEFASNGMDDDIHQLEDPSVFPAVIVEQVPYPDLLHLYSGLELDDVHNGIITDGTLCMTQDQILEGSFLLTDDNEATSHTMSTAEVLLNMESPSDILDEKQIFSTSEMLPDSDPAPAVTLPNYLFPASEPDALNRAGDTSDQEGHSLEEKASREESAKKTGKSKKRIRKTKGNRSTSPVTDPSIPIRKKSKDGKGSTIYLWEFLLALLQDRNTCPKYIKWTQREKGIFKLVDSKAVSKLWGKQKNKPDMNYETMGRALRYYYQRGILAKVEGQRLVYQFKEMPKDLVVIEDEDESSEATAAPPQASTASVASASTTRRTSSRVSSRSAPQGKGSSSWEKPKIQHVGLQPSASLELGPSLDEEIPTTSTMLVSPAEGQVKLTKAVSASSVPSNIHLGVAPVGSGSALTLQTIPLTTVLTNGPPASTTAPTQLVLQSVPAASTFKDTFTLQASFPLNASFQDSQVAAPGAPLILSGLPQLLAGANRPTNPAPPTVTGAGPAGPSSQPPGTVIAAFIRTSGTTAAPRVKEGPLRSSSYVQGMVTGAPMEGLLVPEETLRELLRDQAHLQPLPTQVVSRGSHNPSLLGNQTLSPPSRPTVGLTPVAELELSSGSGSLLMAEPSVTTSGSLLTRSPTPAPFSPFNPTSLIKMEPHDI
# Outline: as §1
# ELK4 = target: T9, ELK4 (Homo sapiens, UniProt P28324-2 1-405); conditions: protein: recombinant; tags: N-terminal GST; dsDNA, one strand shown
# T9 sequence: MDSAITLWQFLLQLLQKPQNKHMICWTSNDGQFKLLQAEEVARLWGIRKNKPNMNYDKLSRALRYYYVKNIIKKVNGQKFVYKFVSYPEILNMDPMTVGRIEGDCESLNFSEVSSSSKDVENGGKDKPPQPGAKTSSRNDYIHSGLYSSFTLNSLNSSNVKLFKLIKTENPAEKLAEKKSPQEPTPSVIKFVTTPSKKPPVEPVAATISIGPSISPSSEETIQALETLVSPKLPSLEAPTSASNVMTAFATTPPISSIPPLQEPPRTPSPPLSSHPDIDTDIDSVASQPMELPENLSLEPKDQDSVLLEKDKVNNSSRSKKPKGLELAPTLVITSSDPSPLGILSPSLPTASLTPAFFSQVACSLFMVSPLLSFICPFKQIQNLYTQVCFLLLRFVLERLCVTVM
# Outline: as §1
# ETV2 = target: T10, ETV2 (Homo sapiens, UniProt O00321 1-342); conditions: protein: recombinant; tags: N-terminal GST; dsDNA, one strand shown
# T10 sequence: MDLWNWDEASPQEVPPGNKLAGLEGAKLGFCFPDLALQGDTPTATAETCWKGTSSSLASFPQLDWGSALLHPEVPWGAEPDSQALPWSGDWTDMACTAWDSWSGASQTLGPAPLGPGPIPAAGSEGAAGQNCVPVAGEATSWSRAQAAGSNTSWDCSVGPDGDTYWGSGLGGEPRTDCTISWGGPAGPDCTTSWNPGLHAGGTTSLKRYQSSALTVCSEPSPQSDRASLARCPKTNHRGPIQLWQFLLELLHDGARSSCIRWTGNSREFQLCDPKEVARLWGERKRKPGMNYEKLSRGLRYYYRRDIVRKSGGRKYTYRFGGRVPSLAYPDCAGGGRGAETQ
# Outline: as §1
# ELF3 = target: T11, ELF3 (Homo sapiens, UniProt P78545 1-371); conditions: protein: recombinant; tags: N-terminal GST; dsDNA, one strand shown
# T11 sequence: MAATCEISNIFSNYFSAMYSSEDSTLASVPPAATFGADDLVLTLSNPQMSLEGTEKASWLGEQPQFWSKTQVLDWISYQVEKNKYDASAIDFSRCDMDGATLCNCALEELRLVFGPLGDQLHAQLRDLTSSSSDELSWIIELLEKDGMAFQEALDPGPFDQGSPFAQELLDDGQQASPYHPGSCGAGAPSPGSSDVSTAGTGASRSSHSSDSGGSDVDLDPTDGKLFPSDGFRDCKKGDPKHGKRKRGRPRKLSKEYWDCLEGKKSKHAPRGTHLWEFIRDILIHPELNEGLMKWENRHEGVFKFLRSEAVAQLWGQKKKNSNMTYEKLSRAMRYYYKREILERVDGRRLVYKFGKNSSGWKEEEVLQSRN
# Outline: as §1
# CRX = CRX (Homo sapiens, UniProt O43186 1-299); conditions: protein: recombinant; tags: N-terminal GST; dsDNA, one strand shown
# Chain of CRX (O43186 whole entry): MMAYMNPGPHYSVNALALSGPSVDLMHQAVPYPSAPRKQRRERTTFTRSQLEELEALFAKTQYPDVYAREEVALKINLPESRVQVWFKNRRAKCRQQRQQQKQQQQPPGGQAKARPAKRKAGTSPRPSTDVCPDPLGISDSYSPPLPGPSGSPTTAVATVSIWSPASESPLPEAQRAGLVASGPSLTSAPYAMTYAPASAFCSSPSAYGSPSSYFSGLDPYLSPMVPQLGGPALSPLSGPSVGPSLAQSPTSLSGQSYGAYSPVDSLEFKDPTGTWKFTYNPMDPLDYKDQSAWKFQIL
# Outline: as §1
# ETV1 = ETV1 (Homo sapiens, UniProt P50549 1-477); conditions: protein: recombinant; tags: N-terminal GST; dsDNA, one strand shown
# Chain of ETV1 (P50549 whole entry): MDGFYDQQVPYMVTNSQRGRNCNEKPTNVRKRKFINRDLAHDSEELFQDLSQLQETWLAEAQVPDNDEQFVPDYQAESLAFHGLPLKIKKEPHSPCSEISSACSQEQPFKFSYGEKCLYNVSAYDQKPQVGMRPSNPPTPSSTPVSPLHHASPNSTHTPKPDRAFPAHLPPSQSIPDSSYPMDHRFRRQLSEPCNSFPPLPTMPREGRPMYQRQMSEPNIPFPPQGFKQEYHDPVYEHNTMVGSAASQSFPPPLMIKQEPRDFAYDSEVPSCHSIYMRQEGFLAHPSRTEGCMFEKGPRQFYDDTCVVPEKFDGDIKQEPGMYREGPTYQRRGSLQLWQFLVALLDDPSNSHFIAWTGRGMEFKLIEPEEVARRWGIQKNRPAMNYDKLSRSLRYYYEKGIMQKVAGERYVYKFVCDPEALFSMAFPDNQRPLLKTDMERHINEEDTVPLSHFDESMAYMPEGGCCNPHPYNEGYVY
# Outline: as §1
sequence,measurement,setting,value
TAAGAA,binding signal,FLI1,"1.09 fold enrichment (6-mer frequency, TF over GST control)"
same,binding signal,ELK1,"1.1 fold enrichment (6-mer frequency, TF over GST control)"
same,binding signal,GABPA,"1.15 fold enrichment (6-mer frequency, TF over GST control)"
same,binding signal,ERG,"1.05 fold enrichment (6-mer frequency, TF over GST control)"
same,binding signal,ELF1,"1.04 fold enrichment (6-mer frequency, TF over GST control)"
same,binding signal,EHF,"1.04 fold enrichment (6-mer frequency, TF over GST control)"
same,binding signal,SPI1,"1.12 fold enrichment (6-mer frequency, TF over GST control)"
same,binding signal,SPIB,"1.04 fold enrichment (6-mer frequency, TF over GST control)"
same,binding signal,ELK3,"1.15 fold enrichment (6-mer frequency, TF over GST control)"
same,binding signal,FEV,"1.05 fold enrichment (6-mer frequency, TF over GST control)"
same,binding signal,ETV5,"1.1 fold enrichment (6-mer frequency, TF over GST control)"
same,binding signal,HSF1,"1.77 fold enrichment (6-mer frequency, TF over GST control)"
same,binding signal,SPIC,"1.21 fold enrichment (6-mer frequency, TF over GST control)"
same,binding signal,ELF4,"1.13 fold enrichment (6-mer frequency, TF over GST control)"
same,binding signal,ELK4,"1.09 fold enrichment (6-mer frequency, TF over GST control)"
same,binding signal,ETV2,"1.2 fold enrichment (6-mer frequency, TF over GST control)"
same,binding signal,ELF3,"1.02 fold enrichment (6-mer frequency, TF over GST control)"
same,binding signal,CRX,"1.96 fold enrichment (6-mer frequency, TF over GST control)"
same,binding signal,ETV1,"1.13 fold enrichment (6-mer frequency, TF over GST control)"
